The values below come from PubChem BioAssay (NCATS).

Records with an inconclusive call do not appear. The source made the active and inactive calls. Unless noted, the call rests on the fitted dose curve; in most records, active means well fitted curve in the direction sought with a large enough effect; inconclusive means small, poorly fitted or top-dose-only effect, or another doubt; inactive means no such curve, though single readings can be large; an effect the other way counts as inactive or inconclusive. A value given as a limit tells only on which side of the number the result lay.

Test [1] addresses Glucocorticoid receptor (Homo sapiens) (UniProt P04150). Briefly: GR-GFP Redistribution (AID 450;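 active means compounds whose dose series gives a full or clear partial fitted curve of increased nuclear translocation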; further: potency means the concentration at half of the fitted maximal effect). The conditions noted are these: U2OS GR-GFP nuclear translocation, laser cytometry, 2 h.
Test [2] addresses Mitogen-activated protein kinase 10 (Mus musculus) (UniProt Q61831). Kind of test: JNK3 AlphaScreen Assay (AID 530; active means well fitted curve in either direction with a large enough effect, not every such curve was filed as active;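 further: kinase came from lysate of stimulated human HepG2 cells; signal reports phosphorylation of biotinylated GST-cJun 1-79 at Ser73 with 10 µM ATP; on the % scale 0 is the no-effect control and ±100 the full control effect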). In a few lines: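 qHTS titrations with 15 min compound pre-incubation before adding ATP (10 uM final). Read-out: AlphaScreen of Ser73-phosphorylated biotin-GST-cJun using HepG2 lysate JNK3 activated by IL-1β and TNFα.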
(In general: Bead proximity is the source of the signal in Alpha formats.)

Test [3] deals with 3',5'-cyclic-AMP phosphodiesterase 4B (Homo sapiens) (UniProt Q07343). Briefly: qHTS Assay for Inhibitors of PDE-IV (AID 607; active means well fitted activation curve with a large enough effect in the main read-out, with a control signal flat, not every such curve was filed as active; further: % of control where 0% means no effect). The method in brief: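 ACTOne HEK293 cells carry a modified cAMP-gated CNG channel and express endogenous PDE4; plated 1000 cells/well, compounds up to 22.9 uM final. Membrane-potential dye fluorescence (ex 535/em 590) was read; parental cells received 10 uM forskolin + 100 uM RO 20-1724.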
A general note: In qHTS, concentration-response curves come from the screen itself.

Test [4] is described as follows: qHTS Assay for Lipid Storage Modulators (AID 1519; calls by dose curve; on activity change, negative = inhibition: on the % scale 0 is the no-effect control and ±100 the full control effect). The conditions noted are these: Drosophila S3 cells, BODIPY lipid droplet/cell ratio, laser cytometry, cells loaded with oleic acid; for activity change, negative = inhibition: at 57.5 µM (top of the series). In a few lines: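 Cells seeded at 5,000 per well were treated with compounds over a concentration series and loaded with oleic acid (400 uM, as added). Lipid droplet fluorescence (488 nm excitation, 500-530 nm channel) was read by laser-scanning cytometry and normalized to 20 uM Triacsin C.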

In test [5] the target is DNA dC->dU-editing enzyme APOBEC-3G (Homo sapiens) (UniProt Q9HC16). Briefly: qHTS for inhibitors of Vif-A3G interactions: Validation (AID 588379). Further: 0% is about no effect. The method in brief: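 Yellow fluorescence (Ex 488, Em 500-530) of Vif-coexpressing HeLa A3G-eYFP cells, scanned by Acumen cytometer, reports blocked A3G degradation. Cells plated at 700/well overnight at 37 deg C before compound addition, then a further overnight compound incubation at 37 deg C.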

Test [6] in a line: Primary qHTS for small molecule stabilizers of the endoplasmic reticulum resident proteome: Secreted ER Calcium Modulated Protein (SERCaMP) assay (AID 1508630). Further: on the % scale 0 is the no-effect control and ±100 the full control effect. The method in brief: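 The SH-SY5Y reporter protocol was run at 3 concentrations up to 38.3 uM (primary) or 11 concentrations (follow-up): 16 h compound, 100 nM thapsigargin for 4 h, then extracellular luciferase luminescence.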

Test [7] relates to Zika virus NS2B-NS3 protease (linked construct). Briefly: Primary screen NINDS Rhodamine qHTS for Zika virus inhibitors (AID 1347160). Further: nearly all actives have a fitted effect of over 55% in size. Further: potency means the concentration at half of the fitted maximal effect. On activity change, negative = inhibition: on the % scale 0 is the no-effect control and ±100 the full control effect. In a few lines: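 Aprotinin served as in-plate control. Conditions: 25 nM linked NS2B-NS3, pH 8.0 Tris buffer, titrated compounds, 15 min preincubation and 15 min reaction with 1.5 microM Rhod110 substrate at room temperature.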
Test [8] can be described thus: OV-KATE Cancer Cell Toxicity qHTS against the NCATS CANVASS Library (AID 1347345). Further: potency means the concentration at half of the fitted maximal effect. The method in brief: (§1)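 Viability was assessed by adding CellTiter-Glo reagent to treated cultures and reading luminescence after 15min at room temperature. Treatment lasted 72 h at 37 degrees C/5% CO2, using an 11-point series on 1000 cells/well.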
The nature of test [9]: HPAF-II Cancer Cell Toxicity qHTS against the NCATS CANVASS Library (AID 1347346). Further: nearly all actives have a fitted effect of over 55% in size. Further: potency means the concentration at half of the fitted maximal effect. In a few lines: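 First, HPAF-II cells are plated (1000 cells/well) and held 4 h at 37 degrees C. Next, compounds are pin-transferred as an 11-point series. After 72 h, CellTiter-Glo is added and luminescence measured.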
The nature of test [10]: OV-SAHO Cancer Cell Toxicity qHTS against the NCATS CANVASS Library (AID 1347348). Further: nearly all actives have a fitted effect of over 55% in size. Further: potency means the concentration at half of the fitted maximal effect. In a few lines: as §1
Test [11] is described as follows: HEK293 24hr Apoptosis Induction qHTS against the NCATS CANVASS Library (AID 1347359). Further: potency means the concentration at half of the fitted maximal effect. On activation: 0% is about no effect. In a few lines: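 Caspase-3/7 activation measured as luminescence from the DEVD-based Caspase-Glo reagent, 15 min at room temperature, following 24-hour compound treatment of HEK293 cells.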
A short description of test [12]: HEK293 12hr Apoptosis Induction qHTS against the NCATS CANVASS Library (AID 1347361). Further: potency means the concentration at half of the fitted maximal effect. In a few lines: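 Read-out: Caspase-Glo 3/7 luminescence (DEVD substrate), 15 min RT. Preceded by 12 h compound exposure of HEK293, 500 cells/well, 11-pt qHTS titration; doxorubicin titration as control.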
For test [13], the system named is NAD(P)H diaphorase (Clostridium kluyveri). Kind of test: Diaphorse counterscreen qHTS: Assay Interference Panel against the NCATS CANVASS Library (AID 1347362). Further: 0% is about no effect. In a few lines: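 Counterscreen for coupling-enzyme interference: resorufin fluorescence from resazurin/NADH turnover, read after 5 min at room temperature. Compounds were tested over an 11-point series after 15 min dark preincubation with diaphorase in PBS-Tween.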
(In general: The purpose of a counterscreen is to sort out artefacts and off-target activity.)

The target of test [14] is Luciferin 4-monooxygenase (Photinus pyralis) (UniProt P08659). Briefly: Firefly luciferase counterscreen qHTS: Assay Interference Panel against the NCATS CANVASS Library (AID 1347363). Further: 0% is about no effect. The method in brief:
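Luminescence inhibition readout: compounds (11-point qHTS) sat 15 min at room temperature with substrate mix (0.013 mM luciferin and ATP), then firefly luciferase was added and signal read 5 min later.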

Test [15] concerns the target Nuclear receptor subfamily 1 group I member 3 (Homo sapiens) (UniProt Q14994). Kind of test: qHTS for Constitutive Androstane Receptor (CAR) Agonist screened against the NCATS CANVASS Library (AID 1347373).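 Further: every well also contained 1.5 µM PK11195 alongside the test compound; 0% is about no effect.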 In a few lines: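 Cells were plated and allowed to attach for 4hr, then dosed with compound in an 11-point series alongside 1.5uM PK11195. After 24hr at 37C, viability was measured fluorometrically and CAR-driven CYP2B6 reporter luminescence was recorded.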

The nature of test [16]: 10-beta competent E. coli microbial cell viability qHTS against the NCATS CANVASS Library (AID 1347376). Further: 0% is about no effect. In a few lines:
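Bacterial suspension diluted to 0.2 OD was dosed with compounds, 11-point series, then held overnight at 37C. BacTiter-Glo reagent was added, and after 20 min at room temperature ATP-dependent luminescence was measured.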

A short description of test [17]: qHTS for H2AX Agonists against the NCATS CANVASS Library (AID 1347378). Further: potency means the concentration at half of the fitted maximal effect. On activation: 0% is about no effect. The method in brief: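 CHO-K1 cells were plated overnight at 37C, then exposed to compounds (concentration series, 0.76% DMSO final) for 3 hr at 37C. Lysates received Eu-cryptate anti-pH2AX (S139) and d2 anti-H2AX antibodies; after 24 hr at room temperature, TR-FRET 665/620 nm ratio was read.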

Test [18] in a line: Inflammasome Signaling qHTS Counterscreen: IL-1-beta AlphaLISA counterscreen against the NCATS CANVASS Library (AID 1347381).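 Further: cell-free check with purified IL-1β in medium and no THP-1 cells; 0% is about no effect.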 In a few lines:
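Purified IL-1-beta (4 pg/well) + compound, 11-pt conc. series; acceptor beads 6 ug/mL + biotin-Ab 0.6 nM final, 1 h RT; SA-donor 24 ug/ml final, 30 min dark RT; read ex 680/em 615.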

Setting [19] is: measured here: cell count channel max response.
Setting [20] is: measured here: lipid channel max response.

Sequence of Nuclear receptor subfamily 1 group I member 3 (Homo sapiens) (Q14994 whole entry, looked up): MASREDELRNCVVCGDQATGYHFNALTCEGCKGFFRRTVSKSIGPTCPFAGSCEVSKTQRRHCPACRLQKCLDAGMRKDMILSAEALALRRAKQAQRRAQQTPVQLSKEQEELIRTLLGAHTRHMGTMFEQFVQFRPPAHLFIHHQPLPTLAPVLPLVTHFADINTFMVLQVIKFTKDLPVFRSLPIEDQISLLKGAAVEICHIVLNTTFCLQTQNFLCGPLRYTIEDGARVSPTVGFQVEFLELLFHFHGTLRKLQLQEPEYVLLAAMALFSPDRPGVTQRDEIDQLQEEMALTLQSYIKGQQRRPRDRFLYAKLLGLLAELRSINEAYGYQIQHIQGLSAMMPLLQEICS
Sequence of Glucocorticoid receptor (Homo sapiens) (P04150 whole entry, looked up): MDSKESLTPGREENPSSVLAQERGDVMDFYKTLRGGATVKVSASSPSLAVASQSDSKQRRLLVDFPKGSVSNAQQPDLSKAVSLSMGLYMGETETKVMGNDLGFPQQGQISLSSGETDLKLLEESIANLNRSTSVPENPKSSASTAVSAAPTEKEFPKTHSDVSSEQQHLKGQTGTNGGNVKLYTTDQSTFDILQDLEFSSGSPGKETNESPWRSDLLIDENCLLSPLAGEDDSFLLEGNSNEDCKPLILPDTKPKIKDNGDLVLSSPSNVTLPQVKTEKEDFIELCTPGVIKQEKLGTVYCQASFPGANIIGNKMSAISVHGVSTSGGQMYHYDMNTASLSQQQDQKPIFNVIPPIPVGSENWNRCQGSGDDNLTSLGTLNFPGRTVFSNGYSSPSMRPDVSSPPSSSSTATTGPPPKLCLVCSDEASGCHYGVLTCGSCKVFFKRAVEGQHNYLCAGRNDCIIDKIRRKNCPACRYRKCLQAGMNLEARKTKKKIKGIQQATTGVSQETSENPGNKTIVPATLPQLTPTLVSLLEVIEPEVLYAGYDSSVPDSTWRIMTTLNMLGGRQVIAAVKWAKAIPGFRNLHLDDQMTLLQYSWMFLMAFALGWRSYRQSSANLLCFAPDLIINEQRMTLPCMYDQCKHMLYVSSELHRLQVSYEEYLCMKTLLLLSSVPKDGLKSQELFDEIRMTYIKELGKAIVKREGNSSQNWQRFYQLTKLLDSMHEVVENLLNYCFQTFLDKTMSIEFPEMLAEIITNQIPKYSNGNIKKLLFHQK
Sequence of Luciferin 4-monooxygenase (Photinus pyralis) (P08659 whole entry, looked up): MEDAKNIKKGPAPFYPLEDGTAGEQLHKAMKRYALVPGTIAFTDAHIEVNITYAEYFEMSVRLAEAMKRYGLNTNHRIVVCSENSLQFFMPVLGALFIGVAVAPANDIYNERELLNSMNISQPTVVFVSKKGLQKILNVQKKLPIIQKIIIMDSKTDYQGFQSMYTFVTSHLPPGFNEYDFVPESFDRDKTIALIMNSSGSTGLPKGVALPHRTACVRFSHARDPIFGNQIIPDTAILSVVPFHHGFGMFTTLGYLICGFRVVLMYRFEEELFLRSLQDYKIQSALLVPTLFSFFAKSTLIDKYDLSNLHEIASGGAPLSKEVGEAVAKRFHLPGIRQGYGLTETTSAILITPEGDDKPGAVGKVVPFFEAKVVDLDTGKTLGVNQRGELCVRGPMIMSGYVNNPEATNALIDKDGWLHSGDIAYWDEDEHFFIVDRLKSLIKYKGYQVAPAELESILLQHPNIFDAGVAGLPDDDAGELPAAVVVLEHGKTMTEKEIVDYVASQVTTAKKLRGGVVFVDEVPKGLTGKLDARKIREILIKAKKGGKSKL
Sequence of 3',5'-cyclic-AMP phosphodiesterase 4B (Homo sapiens) (Q07343 whole entry, looked up): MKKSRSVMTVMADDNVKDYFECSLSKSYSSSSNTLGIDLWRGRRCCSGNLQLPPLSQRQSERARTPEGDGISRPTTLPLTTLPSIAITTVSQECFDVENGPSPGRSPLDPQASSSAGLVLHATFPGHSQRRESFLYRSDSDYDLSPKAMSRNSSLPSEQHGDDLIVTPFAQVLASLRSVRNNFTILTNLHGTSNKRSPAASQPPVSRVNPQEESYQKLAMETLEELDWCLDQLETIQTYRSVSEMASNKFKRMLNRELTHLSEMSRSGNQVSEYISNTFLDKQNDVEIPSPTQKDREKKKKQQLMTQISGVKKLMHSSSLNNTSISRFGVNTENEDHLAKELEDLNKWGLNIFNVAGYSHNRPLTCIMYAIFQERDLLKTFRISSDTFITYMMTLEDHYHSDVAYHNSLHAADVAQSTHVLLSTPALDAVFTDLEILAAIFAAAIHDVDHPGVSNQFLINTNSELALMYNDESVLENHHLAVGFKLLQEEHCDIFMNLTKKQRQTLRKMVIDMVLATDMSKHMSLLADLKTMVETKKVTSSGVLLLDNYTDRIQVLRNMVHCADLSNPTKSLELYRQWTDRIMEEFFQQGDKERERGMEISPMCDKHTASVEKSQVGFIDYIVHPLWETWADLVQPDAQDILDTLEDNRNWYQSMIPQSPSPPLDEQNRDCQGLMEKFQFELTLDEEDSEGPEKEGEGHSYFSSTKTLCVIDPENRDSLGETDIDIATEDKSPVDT
Sequence of DNA dC->dU-editing enzyme APOBEC-3G (Homo sapiens) (Q9HC16 whole entry, looked up): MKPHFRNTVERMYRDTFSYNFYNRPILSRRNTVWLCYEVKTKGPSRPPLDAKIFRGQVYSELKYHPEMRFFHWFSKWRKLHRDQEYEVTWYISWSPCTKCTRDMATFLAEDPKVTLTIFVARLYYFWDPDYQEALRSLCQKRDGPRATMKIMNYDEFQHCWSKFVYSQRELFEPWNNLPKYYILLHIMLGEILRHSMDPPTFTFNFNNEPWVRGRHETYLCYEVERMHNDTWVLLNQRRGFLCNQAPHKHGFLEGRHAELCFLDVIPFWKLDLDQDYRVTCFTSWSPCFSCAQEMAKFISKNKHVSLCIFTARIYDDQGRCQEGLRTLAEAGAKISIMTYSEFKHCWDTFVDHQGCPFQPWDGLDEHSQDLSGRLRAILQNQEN

Regarding `C[C@@H](Cc1ccc(OCC(=O)O)cc1)NC[C@H](O)c1cccc(Cl)c1`, the Potency in test [1] was > 46 µM (inactive). The call in test [2] was inactive. The Potency result in test [3], in [5] and in test [6] was “inactive” each time. The activity change, negative = inhibition in [4] is -1.87% (inactive). Moreover, the max response was 11.5% in test [4] (setting [19]) and 8.85% in test [4] (setting [20]).
For `COC(C/C=C/C=C/CC/C=C\CC(C)/C=C\C(=C/C(=O)O)CC(=O)O)/C(C)=C\C=C(/C)C(=O)O` (stereo unspecified), the activity change, negative = inhibition in [6] was -26.8% [at 3.88 µM] (inactive).
Regarding `C=C(C)[C@H]1C2C(=O)O[C@H]1[C@H]1OC(=O)[C@@]34O[C@@H]3C[C@]2(O)[C@@]14C`, in test [4], the activity change, negative = inhibition was 2.82% (inactive). In addition, the max response amounted to 7.99% in test [4] (setting [19]) and 11% in [4] (setting [20]). Further, the Potency result in test [5] and in test [6] was “inactive” in each case.
For `CC[N@@+]1([O-])C[C@]2(C)CC[C@@H](O)[C@@]34C5C[C@H]6CC[C@@]5(C(C[C@H]23)C41)[C@H](O)[C@@]6(O)CO` (stereo partly specified), the Potency in [7] was 49.3 µM (active). In addition, the Potency result in [8], in test [9], in test [10], in [11], in test [12] and in test [17] was “inactive” each time. Moreover, the result in [13], in test [14], in test [15], in test [16] and in test [18] was inactive.
On to `CCC(=O)CCCCC[C@@H]1NC(=O)[C@H]2CCCCN2C(=O)[C@H]([C@@H](C)CC)NC(=O)[C@H](Cc2cn(OC)c3ccccc23)NC1=O`, for which the Potency in test [7] is 13.9 µM (active); in test [8] it was 4.72 µM (active); in test [9], 0.841 µM (active); in [10], 3.75 µM (active). Further, the Potency entry in test [11], in test [12] and in test [17] was “inactive” in each case. For the same compound, the compound was called inactive in [13], in [14], in [15], in test [16] and in test [18].
As for `CC(CN)CC(=O)O` (stereo unspecified), in test [6], the Potency result was “inactive”.
For the compound `CC1=CC2CC[C@@H]3[C@@H](C)C[C@H](C)[C@@H](C1)N23` (stereo partly specified), the Potency result in [7], in [8], in test [9], in test [10], in test [11] and in test [12] was “inactive” each time. For the same compound, the Potency result in test [17] was “inactive”. For the same compound, the compound was called inactive in test [13], in test [14], in test [15], in test [16] and in test [18].
For `C[C@@H]1CC[C@@H](c2ccoc2)N2C[C@@]3(CC[C@@H]12)CS[C@@]1(CC[C@H]2[C@H](C)CC[C@@H](c4ccoc4)N2[C@@H]1O)C3`, the Potency in [7] was 31.1 µM (active); in [8], 7.47 µM (active); in test [9], 2.98 µM (active); in [10], 5.94 µM (active); in test [11] it was 10.5 µM (active); in [12], 8.33 µM (active). The Potency in test [17] was 10.9 µM (active). For the same compound, the compound was called inactive in test [13], in test [14], in test [15], in [16] and in test [18].
On to `c1ccc2c3c([nH]c2c1)CNCC3`, for which, in test [1], the Potency was > 20.6 µM (inactive). The Potency entry in test [7], in [8], in test [9], in test [10], in test [11] and in test [12] was “inactive” throughout. Also, the Potency entry in test [17] is “inactive”. The compound was classed as inactive in [13], in [14], in test [15], in test [16] and in test [18].
